The record followed here is PubChem BioAssay (NCI).

Common to all, as to test: NCI-60 one-dose screen, 48 h (100 = growth as untreated, 0 = no growth, -100 = all killed)
Common to all, as to details: 10 µM unless noted

The test system of experiment [1] is SK-MEL-2 melanoma.
Experiment [2] has as its system EKVX NSCLC.
Experiment [3] deals with UO-31 renal.
The test system of experiment [4] is TK-10 renal.
The test system of experiment [5] is ACHN renal.
In experiment [6] the test system is CAKI-1 renal.
Experiment [7] relates to A498 renal.
Experiment [8] concerns MOLT-4 leukemia.
Experiment [9] concerns CCRF-CEM leukemia.
The test system of experiment [10] is SN12C renal.

The panel holds about 83,000 compounds, 20% with a hit somewhere; the sample as a whole holds those more often.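 Percent growth is the endpoint: 0 to 100 indicates growth inhibition (40 means 60% inhibition), 0 means no net growth, and negative values indicate cell death.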 A number with no mark means an inactive call. Calls of active or inactive are those of the source. How the source made its calls: active means growth percent below 10; inactive means the rest.

Take `CCCCCCCCc1ccc(C(=O)Nc2ccc(C)cc2C(=O)O)cc1C`: the growth is 97.5% in experiment [1]; 88.4% in [2]; 78.6% in experiment [3]; 102% in experiment [4]; 84.4% in experiment [5]; 78.2% in [6]. Moreover, the values for the growth in experiment [7] and in experiment [8] were 98.8% and 90.8%, respectively.

As for `O=C(O)Cn1c(O)c(/C=C2/C=c3cc4c(cc3=NC2=O)OCCO4)sc1=S`, the growth in experiment [1] is 117%; in experiment [2], 101%; in [3], 89.9%; in experiment [4], 110%; in experiment [5], 119%; in experiment [6], 99.3%. In addition, the growth in experiment [7] was 118%; in experiment [9] it was 97.3%; in experiment [8], 105%.

As to `CC(C)Sc1nc(NCCc2c[nH]c3ccccc23)c(C#N)c(-c2ccc(F)cc2)n1`, the growth in experiment [1] was 70.3%; in experiment [2], 32.7%; in experiment [3], 44.8%; in experiment [4], 96.3%; in experiment [5], 51.7%; in experiment [6], 42.7%. Further, the growth in experiment [7] was 42.4%; in [8], 12%.

With `COc1ccc(C(=O)/C=C/c2c(F)cccc2Cl)cc1S(N)(=O)=O`, the growth in experiment [2] is 8.71% (active); in experiment [10] it was 12.8%; in experiment [3], 0.59% (active); in experiment [4] it was 27.4%; in experiment [5], -13.8% (active); in experiment [6] it was 16.4%. The growth in experiment [7] is 74%; in experiment [9] it was 6.01% (active).

Take `COc1ccc2cc([C@H](C)C(=O)N/N=C/c3ccc(Br)cc3)ccc2c1`: the growth is 109% in experiment [1]; 94.2% in experiment [2]; 101% in [4]; 106% in experiment [5]; 87.2% in [6]; 107% in experiment [7]. The results for the growth in experiment [9] and in experiment [8] were 101% and 86.6%, respectively.

With `Cc1cc(=O)oc2cc(OCCCOc3ccc(/C=C/C(=O)Nc4ccccc4N)cc3)ccc12`, the growth is 48.7% in experiment [1]; 31.2% in [2]; -22.9% (active) in [3]; 49.8% in [4]; 34.6% in [5]; 29.6% in experiment [6]. In addition, the growth is 11.2% in [7], 9.74% (active) in experiment [9] and 12.5% in experiment [8].

Turning to `CC(=O)OC[C@@]1(C)C2CC[C@]3(C)C(CC=C4C5CC(C)(C)CC[C@]5(C(=O)Nc5ccc(F)cc5)CC[C@]43C)[C@@]2(C)C[C@@H](OC(C)=O)[C@@H]1OC(C)=O` (some centres undefined), the growth in experiment [1] is 32.6%; in experiment [2] it was 28.1%; in experiment [3], 38.6%; in experiment [4], 56.5%; in experiment [5], 38.6%; in [6] it was 44.9%. Also, the growth in experiment [7] is 63.1%; in experiment [9], 29.8%; in experiment [8], 35%.

As to `COc1ccc(C(SCCNCc2cc(N(C)C)ccn2)(c2ccccc2)c2ccccc2)cc1`, the growth in [1] is -34.9% (active); in [2], 9.49% (active); in experiment [3], 15.4%; in experiment [4], 24.5%; in experiment [5], 20.3%; in [7] it was 4.54% (active). The growth in experiment [8] was 9.51% (active).

On to `COc1ccc2[nH]cc(-c3nc(N)nnc3-c3cn(C)c4ncccc34)c2c1`, for which the growth is 49.4% in [1]; 63.7% in experiment [2]; 43.9% in [3]; 93.1% in experiment [4]; 67.3% in [5]; 38.8% in [6]. Moreover, the growth in experiment [7] was 104%; in experiment [9], 67.7%; in experiment [8], 41.3%.

Take `COc1ccccc1C(=O)NN1C(=O)/C(=C/C2=Cc3ccccc3OC2)SC1=S`: the growth is 105% in [2]; 104% in experiment [10]; 74% in experiment [3]; 124% in [4]; 103% in [5]; 45.5% in [6]. Moreover, the results for the growth in [7], in experiment [9] and in experiment [8] were 134%, 93.7% and 100%, respectively.

Regarding `COc1ccc2c(c1)c(-c1cc3nc(-c4cn(C)c5ncc(Br)cc45)cc(N)n3n1)cn2C`, the growth in [2] is -51.6% (active); in experiment [10], -75.3% (active); in experiment [3], -58.1% (active); in experiment [4], -40.8% (active); in experiment [5], -92.3% (active); in experiment [6] it was -39.9% (active). In addition, the values for the growth in experiment [7], in [9] and in [8] were 86.8%, -29.2% (active) and -43.6% (active), respectively.

With `O=C(COc1ccc(NC(=O)Nc2ccc(Cl)cc2)cc1)N/N=C/c1ccccc1`, the growth in experiment [2] is -58.5% (active); in [3], -14% (active); in [4], -77.9% (active); in experiment [5] it was -77.4% (active); in experiment [6], -89.6% (active); in experiment [7], -94.3% (active). The growth was -13.7% (active) in [9] and 9.72% (active) in experiment [8].

Turning to `CC(=O)OC[C@@]1(C)C2CC[C@]3(C)C(CC=C4C5CC(C)(C)CC[C@]5(C(=O)Nc5cccc(C)c5)CC[C@]43C)[C@@]2(C)C[C@@H](OC(C)=O)[C@@H]1OC(C)=O` (some centres undefined), the growth in experiment [2] was 30.7%; in [3], 37.4%; in [4], 52.9%; in [5], 38.8%; in experiment [6], 42.2%; in experiment [7], 59.6%. Besides, the results for the growth in experiment [9] and in experiment [8] were 30.4% and 30.7%, respectively.

Take `Cc1ccc(Cc2cnc(NC(=O)c3ccc(/C=C4\SC(=S)N(C)C4=O)cc3)s2)cc1`: the growth in [2] was 60%; in experiment [10], 30.8%; in experiment [3] it was 37.7%; in experiment [4], 61.5%; in [5], 31.1%; in experiment [6], 38.4%. The growth in experiment [7] is 107%; in experiment [9], 32.3%; in experiment [8], 24.1%.

Take `CCC(C)(C)c1ccc(OCCCCN2CCN(c3ccncc3)CC2)cc1`: the growth in experiment [2] is 28%; in [3], 40.2%; in experiment [4], 70.8%; in experiment [5], 68.9%; in [7], 88.9%; in [9] it was 2.23% (active). For the same molecule, the growth in experiment [8] was 1.66% (active).

On to `COc1ccc(/C=C2\C(=O)Nc3ccc(Cl)cc32)cc1OCc1ccccn1`, for which the growth in experiment [2] was 23.8%; in experiment [10], 44.3%; in experiment [3], 5.88% (active); in [4] it was 63.6%; in [5], 12.2%; in experiment [6], 24.3%. For the same molecule, the growth was 120% in experiment [7], 50.8% in [9] and 45.7% in experiment [8].

Take `O=C(O)c1cccc(-c2ccc(/C=N/NC(=O)c3[nH]c4ccc(Br)cc4c3-c3ccccc3)s2)c1`: the growth in [2] is 35.2%; in experiment [10] it was 57.5%; in experiment [3], 47.9%; in experiment [4] it was 86.8%; in [5] it was 44.1%; in experiment [7], 100%. The growth in experiment [9] was 31%; in experiment [8], 45.3%.

`O=C(N/N=C/c1ccc(-c2ccc(O)cc2)o1)c1[nH]c2ccc(Br)cc2c1-c1ccccc1`: the growth is 8.78% (active) in experiment [2]; -57.9% (active) in experiment [10]; 1.62% (active) in [3]; 1.67% (active) in experiment [4]; -21.7% (active) in experiment [5]; 5.94% (active) in experiment [6]. Moreover, the growth was 38.2% in experiment [7], 4.83% (active) in experiment [9] and 0.944% (active) in experiment [8].

With `CC1(C)CC[C@]2(C(=O)Nc3ccccc3)CC[C@]3(C)C(=CCC4[C@@]5(C)C[C@@H](O)[C@H](O)[C@@](C)(CO)C5CC[C@]43C)C2C1` (some centres undefined), the growth in [2] was 52.9%; in experiment [3], 47.3%; in [4], 86.7%; in experiment [5], 59.9%; in experiment [6] it was 44.1%; in experiment [7], 56.9%. The growth in experiment [9] was 30.4%; in experiment [8] it was 5.99% (active).

In the case of `O=C(c1ccc(Cl)cc1)c1ccc(OCCCN2CCN(c3ccncc3)CC2)cc1`, the growth in [2] was 32.6%; in [3], 40%; in experiment [4], 82.2%; in [5], 74%; in experiment [6] it was 56.7%; in [7], 80.5%. The growth was 21.5% in experiment [9] and 15.7% in experiment [8].

With `O=C(/C=C/c1ccc(O)c(O)c1)NC1CCOC1O` (centres undefined), the growth in [2] is 97.1%; in experiment [10], 96.4%; in experiment [3] it was 80.4%; in experiment [4] it was 109%; in experiment [5], 104%; in [6], 92.9%. Moreover, the figures for the growth in experiment [7], in experiment [9] and in [8] were 109%, 96.4% and 96.3%, respectively.

As to `COc1cc2c(c(OC)c1OC)C(=O)CC(c1cccc(NC(=O)c3cc(N)ccc3Cl)c1)O2` (centres undefined), the growth is 78.7% in experiment [2]; 64.6% in experiment [10]; 51.5% in experiment [3]; 106% in experiment [4]; 50.6% in experiment [5]; 50.3% in [6]. Further, the growth is 105% in experiment [7], 22.5% in [9] and 21.5% in [8].

`COc1ccc(-c2ccnc(SCc3cc4cc(OC)ccc4[nH]c3=O)n2)cc1`: the growth is 34% in experiment [2]; 14.7% in experiment [10]; 21.1% in [3]; 36.8% in experiment [4]; 33.6% in experiment [5]; 38.8% in [6]. In addition, the figures for the growth in experiment [7], in [9] and in experiment [8] were 79.6%, 6.65% (active) and 4.45% (active), respectively.

For the molecule `CC(=O)Nc1cccc(Nc2nccc(N[C@@H](C)c3ccccc3)n2)c1`, the growth in experiment [2] is 16.6%; in [10], 15.4%; in [3], 25.9%; in [4], 29.1%; in [5], 12.7%; in [6], 29%. In addition, the values for the growth in experiment [7], in experiment [9] and in experiment [8] were 68%, 24.9% and 20.5%, respectively.

For the molecule `Cc1sc(C(NC(=O)OCCn2c([N+](=O)[O-])cnc2C)C(F)(F)Cl)nc1-c1ccc(OC(F)(F)F)cc1` (centres undefined), the growth in experiment [2] was -98% (active); in experiment [3], -95.5% (active); in experiment [4], -91.7% (active); in experiment [5] it was -98.5% (active); in [6] it was -76.6% (active); in experiment [7], -89.7% (active). For the same molecule, the growth is -17.4% (active) in experiment [9] and 2.22% (active) in experiment [8].

For `O=C1NC(=O)c2c1c1c3cc(Br)ccc3[nH]c1c1oc3ccc(F)cc3c21`, the growth in experiment [2] was 20.7%; in experiment [10], -39.1% (active); in experiment [3], 10.8%; in experiment [4], 66.7%; in [5], -72.5% (active); in experiment [6], -64.8% (active). In addition, the growth is -83.1% (active) in [7], 2.94% (active) in experiment [9] and -5.4% (active) in [8].

As for `CCCCSc1nc(NCCc2c[nH]c3ccccc23)c(C#N)c(-c2ccc(F)cc2)n1`, the growth in experiment [2] was 40.9%; in [3] it was 56.3%; in experiment [4], 107%; in experiment [5] it was 71.9%; in experiment [6], 48.2%; in experiment [7], 103%. Besides, the growth in experiment [9] and in experiment [8] was 36.5% throughout.

`C#CCOc1cc(N(CC)CC)ccc1C(C(=O)NC(C)(C)C)N(C(=O)C1CCc2cc(F)ccc2O1)c1ccc(Br)cc1` (centres undefined): the growth was 55.3% in experiment [2]; 76.9% in experiment [10]; 51% in experiment [3]; 116% in experiment [4]; 83.2% in experiment [5]; 135% in [7]. Further, the growth is 63.6% in experiment [9] and 21.8% in experiment [8].

`COc1cc(OC)c2c3nc4cc(C)c(C)cc4nc3n(CCN(C)C)c2c1`: the growth was 89.9% in experiment [2]; -48.8% (active) in experiment [10]; -68.6% (active) in [3]; 147% in [4]; 47.3% in experiment [5]; 50.5% in [6]. Further, the growth is 105% in experiment [7] and 10.4% in experiment [8].
